From PubChem BioAssay
Only a selection was taken, and hits are over-represented in it overall.
SARS PLpro yeast: inhibitors of SARS-CoV papain-like protease in yeast | 0.19% of 330,000 active | S. cerevisiae expressing SARS-CoV PLpro, growth rescue | Potency, µM (titrated, usually from 32.9 µM), for the others: top-dose activity, positive = growth rescue, actives largely listed as activators; further: potency means the concentration at half of the fitted maximal effect; 0% is about no effect; nearly all actives have a fitted effect of over 55% in size
Cycloheximide cs: counter-screen hit for Shiga toxin inhibitors, cycloheximide | 12% of 300,000 active | max response, % | AID 2314 | cell reporter, cycloheximide protein synthesis inhibition counterscreen; in the data active means max response mostly above about 13%, no sharp cut-off; inactive means mostly below about 14%; further: read at 38.3 µM for the half of the compounds with a filed dose; 0% is about no effect
Tb PYK inh: inhibitors of Trypanosoma brucei pyruvate kinase | Q57TT1 | TbPYK enzyme, Kinase-Glo Plus ATP luminescence, 45 min | Potency, µM (top dose mostly 76.8 µM), for inactives: at the top dose activity, negative = inhibition, usual class: inhibitors | 0.12% of 410,000 active; active means well fitted curve in the direction sought with a large enough effect; inconclusive means small, poorly fitted or top-dose-only effect, or another doubt; inactive means no such curve, though single readings can be large; an effect the other way counts as inactive or inconclusive; further: potency means the concentration at half of the fitted maximal effect; on the % scale 0 is the no-effect control and ±100 the full control effect; nearly all actives have a fitted effect of over 50% in size
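Glycolytic pyruvate kinase of T. brucei was incubated with substrate, test compound and 130 uM ADP for 45 minutes at room temperature. Luminescent Kinase-Glo Plus signal was measured after 10 minutes.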
LmPK inh: blocks Leishmania mexicana pyruvate kinase activity | 0.37% of 290,000 active | purified LmPK, Kinase-Glo ATP luminescence, 1 h | Potency, µM (series often up to 57.5 µM), for the others: top-dose activity change, negative = inhibition, hits mostly inhibitors; active means well fitted curve in the direction sought with a large enough effect; inconclusive means small, poorly fitted or top-dose-only effect, or another doubt; inactive means no such curve, though single readings can be large; an effect the other way counts as inactive or inconclusive; further: potency means the concentration at half of the fitted maximal effect; on the % scale 0 is the no-effect control and ±100 the full control effect
Target sequence (Q27686 whole entry, looked up): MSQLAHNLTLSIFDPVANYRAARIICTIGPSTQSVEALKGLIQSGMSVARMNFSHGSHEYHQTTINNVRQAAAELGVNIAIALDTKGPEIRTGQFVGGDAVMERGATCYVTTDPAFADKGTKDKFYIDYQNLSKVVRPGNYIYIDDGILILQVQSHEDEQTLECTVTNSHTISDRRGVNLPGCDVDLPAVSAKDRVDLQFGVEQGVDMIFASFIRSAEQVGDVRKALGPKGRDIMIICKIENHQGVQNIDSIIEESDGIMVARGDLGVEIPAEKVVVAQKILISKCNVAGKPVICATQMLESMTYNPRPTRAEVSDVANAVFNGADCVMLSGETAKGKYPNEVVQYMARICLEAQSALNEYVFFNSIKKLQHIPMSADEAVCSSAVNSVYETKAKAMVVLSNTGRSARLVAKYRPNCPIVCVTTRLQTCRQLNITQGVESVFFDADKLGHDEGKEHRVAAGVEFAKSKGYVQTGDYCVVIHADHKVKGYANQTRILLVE
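Purified LmPK (0.1 nM) converted ADP (0.1 mM) to ATP with PEP (0.5 mM) in imidazole buffer pH 7.2 with KCl and MgCl2, 1 h at room temperature. ATP was read by Kinase-Glo luminescence; data normalized to uninhibited and no-enzyme controls.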
NS1 inh: blocks influenza NS1 protein function; Potency, µM (titrated, usually from 46.1 µM), for inactives: at the top dose activity, positive = more growth; 0.4% of 270,000 active; AID 2326; further: potency means the concentration at half of the fitted maximal effect; actives are rising curves; nearly all actives have a fitted effect of over 50% in size
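In this qHTS, NS1 from influenza A is expressed in budding yeast, where it slows growth. Cells are switched from glucose to 2% galactose medium (pH 6.0, -URA), treated with compound, and growth recovery is read at OD600.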
Shiga toxin inh: Shiga toxin inhibition; Vero cells, Shiga toxin protein synthesis inhibition reporter; inhibition, % at 38.7 µM; 9.2% of 290,000 active; in the data active means inhibition mostly above about 28%, no sharp cut-off; inactive means mostly below about 43%; further: 0% is about no effect
Starred values were filed as active, the others as inactive; u = inconclusive; x = no result shown; + = active, no number; ! = not active in a repeat. Unless noted, the call rests on the fitted dose curve.

SMILES	SARS PLpro yeast	Cycloheximide cs	Tb PYK inh	LmPK inh	NS1 inh	Shiga toxin inh
Cc1ccc(NC(=O)CNS(=O)(=O)c2cccs2)cc1F	7%	80*	-15%	7%	6%	79*
Cc1ccc(F)cc1C(=O)N1CCCC(c2cc(C(=O)NCc3ccccc3)no2)C1 (configuration not stated)	x	x	-5%	x	x	x
O=C(NCc1ccc2c(c1)OCO2)C1CCN(Cc2cnn(-c3ccccc3)c2-n2cccc2)CC1	x	-2	-8%	8%	-4%	7
CC(=O)Nc1cccc(NC(=O)NC2CC(=O)N(c3ccc4c(c3)OCCO4)C2)c1 (configuration not stated)	x	x	-8%	x	x	x
CCNC(=O)O/N=C(\C)c1sc(-c2ccccc2)nc1C	-2%	39*	1%	-4%	0%	61*
Cc1ccc(OC(=O)c2cc(-c3ccc4c(c3)OCCO4)on2)cc1C	x	x	-6%	x	x	x
O=C(Nc1cccc(-c2cn3ccccc3n2)c1)c1cccs1	-16%	34*	-5%	-2%	-22%	61*
O=C(/C=C/c1ccccc1Cl)Nc1ccc2c(c1)C(=O)NC2=O	-1%	16	-2%	8%	x	58*
CCC(=O)n1nc(-c2ccco2)nc1SCc1ccccc1	-11%	35*	5%	-3%	-18%	32*
C=CCN1C=CC(=CC=C(C#N)C#N)C=C1	0%	21*	3%	-3%	1%	74*
O=C(c1cc(COc2ccc(F)cc2F)on1)N1CCN(C2CCCC2)C(=O)C1	4%	1	-10%	1%	-59%	26
CC(=O)Nc1ccccc1C(=O)C(=O)Nc1cccc(C(=O)N2CCC3(CC2)OCCO3)c1	4%	-1	-1%	-8%	x	-12
COC(=O)/C=c1/sc2n(c1=O)CCN=2	-7%	-4	-8%	1%	-1%	-7
Cc1cc(C)c2c(c1)C1C=CCC1C(C(=O)O)N2 (configuration not stated)	x	10	x	x	x	-4
C[C@@H]1O[C@@H](OC2O[C@@H](COc3cc(O)c4c(=O)cc(-c5ccc(O)cc5)oc4c3)[C@@H](O)[C@@H](O)[C@@H]2O)[C@H](O)[C@H](O)[C@H]1O (some centres not stated)	x	5	x	x	x	-3
O=C(CSc1ccccc1)Nc1ccc(C(=O)Nc2ccc(O)cc2)cc1	-2%	19	8%	12%	x	2
O=c1sc(N2CCN(c3ccc(F)cc3)CC2)nc2ccsc12	7%	12	4%	5%	-13%	43
CCCCN(CC)C(=O)c1cc2c(=O)n3cccc(C)c3nc2s1	0%	12	-15%	1%	-3%	17
Cc1ccc(NC(=O)COc2ccccc2)cc1Cl	-7%	17*	1%	2%	-51%	102*
COc1ccc(CCc2nc(C)ccc2O)cc1	25%	37*	-6%	-23%	-4%	+!
COc1ccc(/C=C/C(=O)c2ccc(Cl)cc2)c(OC)c1	-10%	43*	1%	-4%	13%	80*
COC(=O)c1cccc(CSc2nc3ccccc3[nH]2)c1	-25%	39*	6%	-17%	-25%	92*
O=c1c2c3c(sc2nnn1Cc1ccc(Br)cc1)CCCC3	x	x	-5%	x	x	x
CCCN1CCN(S(=O)(=O)c2ccc3c(c2)NC(=O)C(C)C(=O)N3)CC1 (configuration not stated)	-2%	-1	-5%	-1%	-2%	12
COc1ccc(C(=O)Nc2ccc(NC(=O)c3cccs3)cc2)cc1[N+](=O)[O-]	-3%	-4	-9%	-3%	-2%	-3
SMILES	SARS PLpro yeast	Cycloheximide cs	Tb PYK inh	LmPK inh	NS1 inh	Shiga toxin inh
O=C1C(=O)c2c(ccc3ccccc23)-c2ccccc21	x	x	-2%	x	x	x
CC1=C(C(=O)Nc2cc(C)cc(C)c2)C2(CCCCC2)OC1=O	x	x	-1%	x	x	x
O=S(=O)(Nc1cccc(-c2ccc(N3CCCC3)nn2)c1)c1ccc(F)c(C(F)(F)F)c1	x	x	-4%	x	x	x
Cn1c(CNc2ccccc2)nc2ccccc21	-2%	37*	-1%	u	-81%	67*
Cc1ccc(Cc2cnc(NC(=O)C3CCCO3)s2)cc1 (configuration not stated)	3%	34*	-11%	4%	-18%	138*
COc1ccc(CNC(=O)c2ccc3nc(CCc4ccccc4)oc3c2)c(OC)c1	x	x	-3%	x	x	x
COc1cc(C(=O)OCC(=O)Nc2cc(-c3cc(C)c(C)cc3C)nn2-c2ccccc2)cc(OC)c1OC	2%	-3	-10%	0%	4%	-12
O=C(CCc1c[nH]c2ccccc12)Nc1ncccc1O	-4%	16*	-7%	-3%	-18%	16
